Assay outcomes: PubChem, Sanford-Burnham Center for Chemical Genomics
Rows were chosen to be rich in hits. Some 28% of all compounds tested hit in one or more screens of this group.
CYP2C19 act – activators of human cytochrome P450 2C19; P33261; activation factor at 5 µM; 96,000 tested, under 10 active; recombinant CYP2C19, luciferin-H EGE luminescence; hits give high values; 0 = fully inhibited enzyme, 1 = untreated enzyme; AID 1025;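 active means activation factor of at least 2 at 5 µM in the primary screen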;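 further: 0 = wells with 2.5 mM tranylcypromine and 1 = vehicle-only wells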
Mac1 fbg inh – blocks human CD11b/CD18 adhesion to fibrinogen; K562 CD11b/CD18 adhesion to fibrinogen, ATPlite luminescence; Mn2+ added to activate the integrin; P05107+P11215; actives 0.54% (n = 93,000); inhibition, % at 10 µM;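 active means primary inhibition of 50% or more at 10 µM, then 40% or more on retest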
Target sequence (P05107 whole entry, looked up, other chains not shown): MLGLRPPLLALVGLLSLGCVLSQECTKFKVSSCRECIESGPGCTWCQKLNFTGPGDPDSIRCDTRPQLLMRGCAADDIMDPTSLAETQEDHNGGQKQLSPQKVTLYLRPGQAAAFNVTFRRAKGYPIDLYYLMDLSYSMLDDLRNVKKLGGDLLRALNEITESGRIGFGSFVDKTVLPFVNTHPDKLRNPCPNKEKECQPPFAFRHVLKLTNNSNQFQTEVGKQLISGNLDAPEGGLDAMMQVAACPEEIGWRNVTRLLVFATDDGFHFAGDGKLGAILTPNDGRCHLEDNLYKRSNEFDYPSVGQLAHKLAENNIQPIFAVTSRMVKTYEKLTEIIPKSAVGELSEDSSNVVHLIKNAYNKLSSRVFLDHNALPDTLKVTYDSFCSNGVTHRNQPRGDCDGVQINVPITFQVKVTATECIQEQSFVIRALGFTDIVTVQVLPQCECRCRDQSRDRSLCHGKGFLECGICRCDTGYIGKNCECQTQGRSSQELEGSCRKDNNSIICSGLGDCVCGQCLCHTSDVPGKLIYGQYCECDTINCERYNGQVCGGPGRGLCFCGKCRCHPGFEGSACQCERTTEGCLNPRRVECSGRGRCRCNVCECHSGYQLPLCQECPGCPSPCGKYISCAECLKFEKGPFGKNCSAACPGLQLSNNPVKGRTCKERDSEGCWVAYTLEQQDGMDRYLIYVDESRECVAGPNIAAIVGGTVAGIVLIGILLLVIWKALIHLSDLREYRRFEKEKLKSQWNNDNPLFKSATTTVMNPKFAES
CYP2C9 act – increases human cytochrome P450 2C9 activity. P11712. recombinant CYP2C9, luciferin-H conversion, luminescence; hits give high values; factor 1 = untreated enzyme, 0 = blocked. actives 1.4% (n = 96,000). activation factor at 5 µM. AID 1024;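 active means activation factor of 2 or more for CYP2C9 at a 5 µM dose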;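 further: 0 = sulfaphenazole-blocked wells and 1 = vehicle-only wells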
CYP2C19 inh – human CYP2C19 inhibition | CYP2C19 Supersomes, luciferin-H EGE luminescence, 30 min | actives 21% (n = 96,000) | AID 778 | inhibition, % at 5 µM | P33261;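 active means CYP2C19 inhibition above a set limit at 5 µM in the primary screen, cut at about 50% in these data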;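 further: plate controls were negative control wells for no effect and 2.5 mM tranylcypromine positive control for full effect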
CYP2C9 inh – inhibitors of human CYP2C9; P11712; CYP2C9 Supersomes, luciferin-H conversion, luminescence; inhibition, % at 5 µM; actives 20% (n = 96,000); AID 777;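 active means blocking of liver enzyme CYP2C9 beyond about 50% at 5 µM, limit read from the data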
Mac1 fbg enh – enhancers of human CD11b/CD18 binding to fibrinogen; P05107+P11215; K562 CD11b/CD18 adhesion to fibrinogen, ATPlite luminescence; activation, % at 10 µM; actives 0.07% (n = 93,000); AID 1499;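 active means 10 µM primary screen giving 50% or more activity, confirmed by 40% or more on retest at that dose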
Numbers without * were called inactive.

What do the screens show for `Cn1ncc([N+](=O)[O-])c1C(=O)N1CCOCC1`?
CYP2C19 act: 1; CYP2C9 act: 1; CYP2C19 inh: 4.9; CYP2C9 inh: -1.2

Results for Cn1c2c(c(=O)n(C)c1=O)C(NC(=O)c1ccco1)(C(F)(F)F)C(=O)N2 (stereo unspecified) ?
CYP2C19 act: 1; Mac1 fbg inh: -17.2; CYP2C9 act: 1.1; CYP2C19 inh: 1.5; CYP2C9 inh: -7.4; Mac1 fbg enh: 2.7

How did COC(=O)c1c(-c2cccc(OC)c2)csc1N do in these assays?
CYP2C19 act: 0.7; Mac1 fbg inh: 6.4; CYP2C9 act: 1.1; CYP2C19 inh: 26.9; CYP2C9 inh: -11.1; Mac1 fbg enh: 1.5

How did CCOc1ccc(S(=O)(=O)Nc2ccc(S(=O)(=O)N3CCOCC3)cc2)cc1 do in these assays?
CYP2C19 act: 0.8; Mac1 fbg inh: 2.6; CYP2C9 act: 0.4; CYP2C19 inh: 22.3; CYP2C9 inh: 60.1*; Mac1 fbg enh: -3.8

Results for CN(C)CCn1c(C(=O)Nc2ccccc2)cc2ccccc21 ?
CYP2C19 act: 0.9; Mac1 fbg inh: -14.3; CYP2C9 act: 1; CYP2C19 inh: 11.6; CYP2C9 inh: 0.7; Mac1 fbg enh: -4.7

What do the screens show for `N#Cc1c(NC(=O)CSc2ncc(-c3ccccc3)n2CC2CCCO2)sc2c1CCCC2` (stereo unspecified)?
CYP2C19 act: 0.4; Mac1 fbg inh: 19.1; CYP2C9 act: 0.3; CYP2C19 inh: 60.1*; CYP2C9 inh: 72.9*; Mac1 fbg enh: -0.5

How did O=C1c2ccccc2C(Nc2ccc3c(c2)OCCO3)N1Cc1ccc2c(c1)OCO2 (stereo unspecified) do in these assays?
CYP2C19 act: 0.2; Mac1 fbg inh: 9.6; CYP2C9 act: 0.2; CYP2C19 inh: 77.7*; CYP2C9 inh: 79.8*; Mac1 fbg enh: -1.2

What do the screens show for `Cc1ccc(CCSc2ccc(C(C)C)cc2)cn1`?
Mac1 fbg inh: 72.0; Mac1 fbg enh: -4.0

How did Cc1ccc(-c2nc(C#N)c(NCCN3CCCCC3)o2)cc1 do in these assays?
CYP2C19 act: 0.9; Mac1 fbg inh: -16.0; CYP2C9 act: 0.7; CYP2C19 inh: 11.8; CYP2C9 inh: 31.2; Mac1 fbg enh: 2.7

How did O=C(O)CCC(=O)Nc1ccc(Br)cn1 do in these assays?
CYP2C19 act: 0.5; Mac1 fbg inh: 2.5; CYP2C9 act: 1; CYP2C19 inh: 50.2*; CYP2C9 inh: 2.5; Mac1 fbg enh: -6.5

How did CC(C)[C@H](NC(=O)OCc1ccccc1)C(=O)OCC(=O)NC1CCCCC1 do in these assays?
CYP2C19 act: 0.2; Mac1 fbg inh: -52.7; CYP2C9 act: 0.2; CYP2C19 inh: 77.9*; CYP2C9 inh: 81.0*; Mac1 fbg enh: 4.7

Results for COC(=O)c1c(NC(=O)CC2SCC(C(=O)OC)NC2=O)sc2c1CCCC2 (stereo unspecified) ?
CYP2C19 act: 0.3; Mac1 fbg inh: 9.8; CYP2C9 act: 2.2*; CYP2C19 inh: 68.7*; CYP2C9 inh: -123.5; Mac1 fbg enh: 1.3

What do the screens show for `N#CC1=C(SCC(=O)NC2CC2)NC(=O)C(C#N)C12CCCCC2` (stereo unspecified)?
CYP2C19 act: 0.8; Mac1 fbg inh: 0.2; CYP2C9 act: 0.3; CYP2C19 inh: 19.6; CYP2C9 inh: 67.9*; Mac1 fbg enh: 64.1

What do the screens show for `COc1ccc(NC(=O)CNc2cccc(C#N)c2)cc1Cl`?
CYP2C19 act: 0.5; Mac1 fbg inh: -7.8; CYP2C9 act: 0.8; CYP2C19 inh: 47.9; CYP2C9 inh: 17.4; Mac1 fbg enh: 6.3

What do the screens show for `COc1ccc(NC2C=CS(=O)(=O)C2)c(OC)c1` (stereo unspecified)?
CYP2C19 act: 1.1; Mac1 fbg inh: 2.1; CYP2C9 act: 1.2; CYP2C19 inh: -14.5; CYP2C9 inh: -16.9; Mac1 fbg enh: 3.7

What do the screens show for `CCC(C)(c1ccc(C(=O)OC)s1)c1ccc(C(=O)OC)s1`?
CYP2C19 act: 0; Mac1 fbg inh: 22.5; CYP2C9 act: 0; CYP2C19 inh: 98.2*; CYP2C9 inh: 97.7*; Mac1 fbg enh: 0.3

Results for Clc1ccc(/C=N/Nc2nc(Cl)nc3ccccc23)cc1 ?
CYP2C19 act: 0.9; Mac1 fbg inh: -21.1; CYP2C9 act: 0.8; CYP2C19 inh: 13.2; CYP2C9 inh: 21.0; Mac1 fbg enh: 9.3

How did O=C(O)CNC1=NCCC1 do in these assays?
CYP2C19 act: 1.2; Mac1 fbg inh: 15.1; CYP2C9 act: 1.1; CYP2C19 inh: -19.9; CYP2C9 inh: -14.9; Mac1 fbg enh: -2.9

What do the screens show for `O=C1N(Cc2ccc(F)cc2Cl)c2ccccc2C12OCCCO2`?
CYP2C19 act: 0.7; Mac1 fbg inh: -17.5; CYP2C9 act: 1.8; CYP2C19 inh: 25.9; CYP2C9 inh: -79.2; Mac1 fbg enh: 0.8

Results for CCCCn1c(SCC(=O)Nc2cccc(OC)c2)nc2ccc(N3CCOCC3)cc2c1=O ?
CYP2C19 act: 0.2; Mac1 fbg inh: -7.3; CYP2C9 act: 0; CYP2C19 inh: 83.1*; CYP2C9 inh: 96.2*; Mac1 fbg enh: 7.4

How did CCCCn1c(NCc2ccccc2O)nc2ccccc21 do in these assays?
CYP2C19 act: 0.5; Mac1 fbg inh: 7.2; CYP2C9 act: 0.7; CYP2C19 inh: 49.8; CYP2C9 inh: 29.9; Mac1 fbg enh: 0.8

What do the screens show for `c1ccc2c(-c3nnc(SCc4cn5ccccc5n4)o3)c[nH]c2c1`?
CYP2C19 act: 0.3; Mac1 fbg inh: -1.7; CYP2C9 act: 0.4; CYP2C19 inh: 66.7*; CYP2C9 inh: 60.7*; Mac1 fbg enh: -5.5

Results for COC(=O)C(NC(=O)c1ccccc1Cl)(Nc1ncc(S(=O)(=O)c2ccc([N+](=O)[O-])cc2)s1)C(F)(F)F (stereo unspecified) ?
CYP2C19 act: 1; Mac1 fbg inh: 4.6; CYP2C9 act: 0.1; CYP2C19 inh: 3.0; CYP2C9 inh: 86.7*; Mac1 fbg enh: 2.9

Results for CS(=O)(=O)N(Cc1ccccc1)c1ccccc1C(=O)O ?
CYP2C19 act: 1.2; Mac1 fbg inh: 0.6; CYP2C9 act: 1.1; CYP2C19 inh: -18.2; CYP2C9 inh: -12.2; Mac1 fbg enh: -2.2

What do the screens show for `CCOC(=O)C1=C(C)NC(=O)NC1/C=C/c1ccccc1` (stereo unspecified)?
CYP2C19 act: 0.8; Mac1 fbg inh: -22.4; CYP2C9 act: 0.8; CYP2C19 inh: 24.1; CYP2C9 inh: 24.6; Mac1 fbg enh: 0.9

Results for Cc1cc2c(c(=O)n1CCc1ccccc1)C(C(C)C)C(C#N)=C(N)O2 (stereo unspecified) ?
CYP2C19 act: 0.9; CYP2C9 act: 0.9; CYP2C19 inh: 8.0; CYP2C9 inh: 6.6
